Results on eight compounds are retold here after article PMC5540273 (PLoS ONE, 2017).

Experiment [1] relates to T1, ERK4.
T1 construct: gene MAPK4
As to conditions: concentration: 1 μM, replicates: in singlicate; n = 1.

For experiment [2], the system named is T2, ERK5.
T2 construct: gene MAPK7
As to conditions: concentration: 1 μM, replicates: in singlicate; n = 1.

Experiment [3] relates to T3, ERK8.
T3 construct: gene MAPK15
Particulars: concentration: 1 μM, replicates: in singlicate, n = 1.

Experiment [4] concerns ERN1. As to conditions: concentration: 1 μM, replicates: in singlicate; n = 1.
The subject of experiment [5] is T4, FAK.
T4 construct: gene PTK2
Particulars: concentration: 1 μM, replicates: in singlicate; n = 1.

The subject of experiment [6] is FER. Particulars: concentration: 1 μM, replicates: in singlicate, n = 1.
For experiment [7], the system named is FES. Particulars: concentration: 1 μM, replicates: in singlicate, n = 1.
In experiment [8] the test system is FGFR1. As to conditions: concentration: 1 μM, replicates: in singlicate; n = 1.
Experiment [9] relates to FGFR2. Particulars: concentration: 1 μM, replicates: in singlicate; n = 1.
The subject of experiment [10] is FGFR3. Particulars: concentration: 1 μM, replicates: in singlicate, n = 1.
Experiment [11] concerns FGFR4. As to conditions: concentration: 1 μM, replicates: in singlicate; n = 1.
The subject of experiment [12] is FGR. Particulars: concentration: 1 μM, replicates: in singlicate, n = 1.
Experiment [13] relates to FLT1. As to conditions: concentration: 1 μM, replicates: in singlicate, n = 1.
In experiment [14] the test system is FLT3-autoinhibited. As to conditions: concentration: 1 μM, replicates: in singlicate, n = 1.
For experiment [15], the system named is FLT3. Particulars: concentration: 1 μM, replicates: in singlicate, n = 1.
Experiment [16] relates to FLT4. As to conditions: concentration: 1 μM, replicates: in singlicate; n = 1.
Experiment [17] has as its system FRK. Particulars: concentration: 1 μM, replicates: in singlicate, n = 1.
Experiment [18] concerns FYN. Particulars: concentration: 1 μM, replicates: in singlicate, n = 1.
Experiment [19] has as its system GAK. As to conditions: concentration: 1 μM, replicates: in singlicate, n = 1.
In experiment [20] the test system is T5, GCN2(Kin.Dom.2,S808G).
T5 construct: gene EIF2AK4
As to conditions: concentration: 1 μM, replicates: in singlicate, n = 1.

Several values for one entry are separate records, joined by “and”; a condition that tells them apart may be missing. Equal values may be shown once. Read-outs that look alike come from different tables or passages of the source.
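Further: KINOMEscan kinase panel screen.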

Turning to `Cc1cc(N2CCC(NS(=O)(=O)c3ccc(F)cc3)CC2)nc(Nc2cccc(C#N)c2)n1.O=C(O)C(F)(F)F` [GSK1653537], the “%Inh” value is given as 0% in experiment [1]; 0% in [2]; 31% in experiment [3]; 0% in experiment [4]; 0% in [5]; 18% in experiment [6]. Further, the “%Inh” value in experiment [7] is on record as 26%; in experiment [8], 6%; in experiment [9] it was 0%; in experiment [10] it was 16%; in [11], 0%; in experiment [12], 26%. Moreover, the “%Inh” value in [13] amounted to 35%; in experiment [14], 0%; in experiment [15] it was 4%; in experiment [16], 0%; in experiment [17], 8%; in experiment [18], 19%. The entries for the “%Inh” value in experiment [19] and in experiment [20] were 0% and 6%, respectively.

As for `COc1ccc(-c2nc3n(c2-c2ccncc2)CCC3)cc1` [SKF-104493], the “%Inh” value in experiment [1] was 0%; in [2], 0%; in experiment [3] (1 µM), 6% and 11%; in experiment [4], 0%; in experiment [5], 0%; in [6] (1 µM), 0% and 33%. Moreover, the “%Inh” value in [7] (1 µM) was 10% and 0%; in [8] it was 0%; in [9] it was 0%; in experiment [10] (1 µM), 0% and 9%; in [11], 8%; in [12] (1 µM), 19% and 8%. Further, the “%Inh” value is 6% and 11% in [13] (1 µM); 22% and 0% in experiment [14] (1 µM); 9% and 0% in [15] (1 µM); 0% in experiment [16]; 5% and 0% in experiment [17] (1 µM); 0% and 28% in [18] (1 µM). Moreover, the “%Inh” value in experiment [19] (1 µM) is 13% and 41%; in experiment [20] (1 µM), 27% and 0%.

Consider `CS(=O)(=O)CCNCc1nc(-c2ccc3ncnc(Nc4ccc(OCc5cccc(F)c5)c(Cl)c4)c3c2)cs1.Cl` [GW583340], for which the “%Inh” value in experiment [1] is reported as 45%; in experiment [2], 5%; in experiment [3], 0%; in [4], 10%; in [5], 0%; in experiment [6], 3%. For the same compound, the “%Inh” value worked out at 0% in experiment [7]; 0% in experiment [8]; 0% in experiment [9]; 0% in [10]; 0% in [11]; 11% in experiment [12]. For the same compound, the “%Inh” value in [13] amounted to 10%; in experiment [14], 0%; in experiment [15] it was 0%; in experiment [16] it was 0%; in [17] it was 0%; in [18], 35%. Besides, the “%Inh” value in experiment [19] is reported as 19%; in experiment [20] it was 0%.

`Fc1cccc(COc2ccc(Nc3ncnc4nn5ccccc5c34)cc2Cl)c1` [GW689066]: the “%Inh” value amounted to 0% in experiment [1]; 0% in experiment [2]; 0% in [3]; 0% in experiment [4]; 0% in experiment [5]; 16% in [6]. Besides, the “%Inh” value in [7] was found to be 0%; in experiment [8] it was 0%; in experiment [9] it was 12%; in experiment [10] it was 3%; in experiment [11] it was 0%; in [12], 4%. For the same compound, the “%Inh” value in [13] is listed as 20%; in [14], 0%; in experiment [15], 0%; in experiment [16] it was 0%; in experiment [17] it was 0%; in experiment [18], 0%. Also, the “%Inh” value in experiment [19] and in experiment [20] was 0% in each case.

In the case of `C[C@@H]1CCN(C(=O)CO)C[C@@H]1N(C)c1ncnc2[nH]ccc12`, the “%Inh” value in [1] was 19%; in experiment [2] it was 0%; in experiment [3], 9%; in [4] it was 0%; in experiment [5], 0%; in [6] it was 8%. The “%Inh” value in experiment [7] came out at 0%; in [8], 12%; in experiment [9] it was 7%; in [10], 0%; in experiment [11], 0%; in experiment [12], 0%. In addition, the “%Inh” value in experiment [13] is on record as 0%; in experiment [14] it was 0%; in [15] it was 0%; in [16] it was 0%; in experiment [17], 3%; in experiment [18] it was 0%. The figures for the “%Inh” value in [19] and in experiment [20] were 0% and 7%, respectively.

In the case of `O=C(CCO)NCCn1ccc2ncnc(Nc3ccc(Oc4cccc(C(F)(F)F)c4)c(Cl)c3)c21`, the “%Inh” value is given as 0% in experiment [1]; 5% in experiment [2]; 0% in experiment [3]; 0% in experiment [4]; 0% in experiment [5]; 0% in experiment [6]. Further, the “%Inh” value in experiment [7] was 0%; in experiment [8], 0%; in [9], 0%; in experiment [10] it was 0%; in experiment [11], 0%; in experiment [12] it was 5%. The “%Inh” value in experiment [13], in experiment [14], in experiment [15], in [16], in experiment [17] and in [18] was 0% each time. Also, the “%Inh” value in experiment [19] and in [20] was 0% throughout.

In the case of `Cc1ccc(O)cc1Nc1cc(C(F)(F)F)nc2ccc(-c3ccncc3)cc12` [GW630823], the “%Inh” value in [1] was determined as 5%; in experiment [2], 9%; in experiment [3] it was 7%; in experiment [4] it was 0%; in experiment [5] it was 3%; in experiment [6], 1%. For the same compound, the “%Inh” value in experiment [7] was found to be 6%; in [8], 0%; in experiment [9] it was 4%; in experiment [10] it was 0%; in experiment [11], 5%; in [12], 22%. Also, the “%Inh” value in [13] is recorded as 14%; in [14] it was 0%; in experiment [15], 27%; in experiment [16], 13%; in experiment [17], 14%; in experiment [18], 7%. Besides, the “%Inh” value is given as 4% in [19] and 0% in experiment [20].

Consider `CSc1nn2c(=O)cc(N3CCOCC3)nc2n1Cc1cccc(Cl)c1Cl` [GSK2347225], for which the “%Inh” value amounted to 21% in [1]; 0% in [2]; 0% in experiment [3]; 9% in experiment [4]; 0% in experiment [5]; 44% in experiment [6]. Further, the “%Inh” value in [7] worked out at 13%; in experiment [8], 6%; in experiment [9], 17%; in [10], 17%; in [11], 15%; in experiment [12], 30%. The “%Inh” value in experiment [13] is recorded as 24%; in experiment [14] it was 0%; in experiment [15], 0%; in experiment [16], 0%; in [17], 11%; in experiment [18], 17%. Besides, the “%Inh” value in experiment [19] is listed as 9%; in experiment [20] it was 1%.
